This is an account of results in the supplement of paper PMC3334620.

The full ranking holds about 33,000 sequences; the median of “E-score (-0.5 to 0.5)” is about -0.016, and the highest 2% start at about 0.31. The entries come from a sample that favours the highest values as a whole.

The target of this assay is Cst6 (UniProt P40535). The assay is described as follows: PBM E-score (8-mer binding enrichment) (E-score (-0.5 to 0.5)); higher = stronger / more preferred TF binding. Conditions: protein concentration: 200 nM; construct: GST-DNA-binding domain. The method, boiled down: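 The E-score, a modified Wilcoxon-Mann-Whitney statistic, was computed by the Universal PBM Analysis Suite for every ungapped eight-base word pooled with its reverse complement. Scans behind it were normalised with masliner after bound GST-tagged yeast transcription factors were detected with fluorescent anti-GST. The proteins, at about 100-200 nM, had been applied to universal all-10-mer Agilent arrays made double-stranded by primer extension.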
Chain of UniProt P40535 (P40535 whole entry, the tested form may be a part): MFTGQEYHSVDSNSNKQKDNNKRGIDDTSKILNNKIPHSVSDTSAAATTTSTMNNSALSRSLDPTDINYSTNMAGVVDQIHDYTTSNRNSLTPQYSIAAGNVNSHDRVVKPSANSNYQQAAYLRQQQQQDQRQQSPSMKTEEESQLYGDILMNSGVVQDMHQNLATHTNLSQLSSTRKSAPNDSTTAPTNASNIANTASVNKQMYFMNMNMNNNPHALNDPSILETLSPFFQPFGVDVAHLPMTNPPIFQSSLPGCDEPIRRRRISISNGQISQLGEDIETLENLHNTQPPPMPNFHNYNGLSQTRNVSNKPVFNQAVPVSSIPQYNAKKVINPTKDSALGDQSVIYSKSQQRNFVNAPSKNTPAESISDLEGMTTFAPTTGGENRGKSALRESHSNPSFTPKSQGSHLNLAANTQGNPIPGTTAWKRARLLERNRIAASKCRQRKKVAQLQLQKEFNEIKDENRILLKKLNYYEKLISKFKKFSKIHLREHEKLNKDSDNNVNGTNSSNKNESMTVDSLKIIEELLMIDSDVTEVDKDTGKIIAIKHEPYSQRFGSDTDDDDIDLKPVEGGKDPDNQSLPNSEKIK
Regarding ACGAAACT, the “PBM E-score” value was determined as 0.0946. Consider AACAGAAC, for which the “PBM E-score” value is 0.032. In the case of CAAACTTC, the “PBM E-score” value amounted to 0.177. With CGGCTGGC, the “PBM E-score” value came out at -0.28. The result for CGATTGTA reads 0.0905; that for ACGGCGCG, 0.381; that for AATTTTGC, 0.144. The result for GCACGTCA reads 0.459; that for TCGCTCAA, -0.091. The result for CTCACGTC reads 0.14; that for GGGCCGTA, 0.116. Turning to CAAAAAAC, the “PBM E-score” value is 0.201.

Regarding ATGTAATA, the “PBM E-score” value was found to be 0.415. For the sequence CTCCCACC, the “PBM E-score” value stood at -0.335. Consider AGTCACAG, for which the “PBM E-score” value was -0.0682. Turning to CACCTGGA, the “PBM E-score” value is -0.135. Take AAGTCACC: the “PBM E-score” value amounted to 0.188. For the sequence CATCGTAG, the “PBM E-score” value turned out to be 0.00214.

Regarding CGGCGCCC, the “PBM E-score” value was 0.143. Take CATACGTA: the “PBM E-score” value was 0.383. Take CCGCCGTA: the “PBM E-score” value amounted to 0.0871. Regarding AATATGTG, the “PBM E-score” value was 0.25. As to ATAATAAT, the “PBM E-score” value is 0.238. Consider CCACGCAA, for which the “PBM E-score” value is 0.043. As to ACATCCCC, the “PBM E-score” value turned out to be -0.119. ATTACATG: the “PBM E-score” value was determined as 0.245. TATTACGA: the “PBM E-score” value was 0.283. The result for GCGTAAAA reads 0.0958; that for CTGACGAC, 0.216; that for GTAATAAA, 0.352. The result for CACGGCAG reads 0.142; that for CAACGTAC, 0.0567; that for GACTATCA, -0.104. As for TTACGCAA, the “PBM E-score” value was 0.438. Consider ACAGCCCC, for which the “PBM E-score” value worked out at -0.228.

Turning to CTCATCGA, the “PBM E-score” value was -0.0055. On to CCGTCAAC, for which the “PBM E-score” value stood at 0.0147.

Take CCTGCTTA: the “PBM E-score” value is -0.0696. On to CCGGCGCC, for which the “PBM E-score” value amounted to 0.14. In the case of GGCAGGAA, the “PBM E-score” value is -0.21. In the case of AGTATGTC, the “PBM E-score” value was found to be 0.155. Consider ATGCGGCG, for which the “PBM E-score” value was 0.343.

CAATGAAG: the “PBM E-score” value turned out to be 0.0658.

For AGCCGACC, the “PBM E-score” value turned out to be -0.292.

ATTGCGTG: the “PBM E-score” value was 0.154. Turning to GCGCCGTA, the “PBM E-score” value worked out at 0.384. With CACTTGGC, the “PBM E-score” value came out at -0.08.

For GCATTCGA, the “PBM E-score” value was -0.00988. Consider CCAAGATC, for which the “PBM E-score” value was found to be -0.12. For ATTCAGTA, the “PBM E-score” value is 0.164. For the sequence TGGGGAAA, the “PBM E-score” value was 0.0662. On to AGTGATGA, for which the “PBM E-score” value was 0.284.

With AAAGGGAG, the “PBM E-score” value was -0.152.

For the sequence ATTACATA, the “PBM E-score” value was determined as 0.396.

Regarding ATTTAAAA, the “PBM E-score” value is 0.258.

As to ACGGCAAT, the “PBM E-score” value was determined as 0.329. On to AGGCGGCA, for which the “PBM E-score” value was 0.119. As for AGGTATTC, the “PBM E-score” value is 0.0784.

In the case of AGGCTGCG, the “PBM E-score” value is -0.225.

Consider CGCGGCAC, for which the “PBM E-score” value was found to be 0.324. Regarding ATGCGGCA, the “PBM E-score” value stood at 0.312. The result for AACGCCGT reads 0.373. The result for ATTACGCG reads 0.326; that for ATTGATTC, 0.178. Regarding ATCATTTA, the “PBM E-score” value amounted to 0.335. For the sequence ACTATATA, the “PBM E-score” value came to 0.316. Turning to CGGACGCA, the “PBM E-score” value is -0.0966. On to CGAGCCCG, for which the “PBM E-score” value worked out at -0.126. As for AGTCAACC, the “PBM E-score” value was -0.219. The result for CACTTACC reads 0.0685; that for AATGTCAC, 0.308; that for GGAAGAGA, -0.106. The same measure for CACGGCGA: 0.21; for AATAGCCC: -0.132. Regarding GGCGATTA, the “PBM E-score” value was determined as 0.188. The same measure for GATATTAC: 0.352; for ACGGCTTC: 0.0724; for CATTCCCG: 0.0388.

Turning to ATTGCTCA, the “PBM E-score” value was 0.192. For GTAATCTA, the “PBM E-score” value is 0.345.

For ACGATGAT, the “PBM E-score” value was 0.206.

Regarding CAGTAGAG, the “PBM E-score” value is -0.0984. The same measure for ACGCCGTA: 0.349. Take CCGGCACA: the “PBM E-score” value amounted to -0.136.

For CTTACGAA, the “PBM E-score” value came out at 0.119. Take CTTCGTCA: the “PBM E-score” value amounted to 0.336.

For the sequence CAAAGCGA, the “PBM E-score” value was determined as -0.0448.

Take AGTCACGC: the “PBM E-score” value was -0.07. The result for GCGATGCA reads -0.255; that for ATGACACG, 0.256; that for GCGATTAC, 0.184.

For CCATTGCA, the “PBM E-score” value amounted to 0.024. Regarding GTGATGAA, the “PBM E-score” value was 0.154. Turning to CGTCATGC, the “PBM E-score” value was 0.472.

With AGGAGCTG, the “PBM E-score” value is -0.256. For GAAAATTA, the “PBM E-score” value worked out at 0.195. The same measure for ACTTTAAT: 0.107; for CGGCGCCA: 0.161. For CACGAAAA, the “PBM E-score” value is 0.247. On to CCCGGTGC, for which the “PBM E-score” value amounted to -0.264. The result for AGGTATAC reads 0.0822.

AACACCCA: the “PBM E-score” value is -0.246. With CGTAATCC, the “PBM E-score” value was 0.3.

Consider GTCCCATA, for which the “PBM E-score” value is -0.14.

As for AACCTAAT, the “PBM E-score” value was -0.0438. For the sequence GCCCAGGC, the “PBM E-score” value worked out at -0.318. Regarding CAGGGCCC, the “PBM E-score” value was -0.335.

As to AATTATGA, the “PBM E-score” value stood at 0.359. In the case of AGTATATA, the “PBM E-score” value was 0.348. As for AACGCCGG, the “PBM E-score” value came out at -0.138.
